# Measured values reported in PubChem BioAssay (NCATS).
# Where “and” joins values, the source holds several entries; their conditions need not be identical. Identical values can stand only once. A number with no mark means an inactive call. Records with an inconclusive call do not appear. Calls of active or inactive are those of the source. Unless noted, calls follow the shape of the dose curve; as a rule, active = well fitted activation curve with a large enough effect; inconclusive = small, poorly fitted or top-dose-only effect; inactive = flat fitted curve, though single readings scatter. Numbered stars: 1 amine (or outer) side, 2 acyl side, 3 side chain; on linkers, the order of the positions; unused ones are H or OH. Bridge positions count the residues as written; N and C are the ends. Square brackets hold non-standard residues; d marks the D form. Peptide text beside a SMILES is read from it. I, II: the chains in the order shown. Actinocin(9to1) = Cc1c2oc3c(C)ccc(C(=O)[*:1])c3nc-2c(C(=O)[*:2])c(N)c1=O; NMeV = CN[C@H](C(=O)O)C(C)C; Sar = CNCC(=O)O
# Columns and labels:
# [1] = qHTS assay for small molecule activators of the p53 signaling pathway (AID 651743; active = well fitted activation curve with a large enough effect in the signal ratio, not every such curve was filed as active; the % refers to the signal ratio; also: series mostly up to about 92 µM; % of control where 0% means no effect); conditions: HCT-116 p53RE-bla, beta-lactamase FRET ratio, 16 h; activation: stronger effect = higher value
# Procedure, shortened: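 Read-out is fluorescence intensity from the LiveBLAzer B/G FRET substrate, added for 2 hours at room temperature after HCT-116 p53RE-bla cells had been incubated with compounds for 16 hours at 37 C.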
# [2] = qHTS assay for small molecule disruptors of the mitochondrial membrane potential - 1 hr assay (AID 651754; calls by dose curve; also: nearly all actives have a fitted effect of over 35% in size; also: potency is read from the fitted curve at half-maximal effect)
# Procedure, shortened: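 HepG2, 2,000 cells/well, overnight attachment; cpd or DMSO 1 hr, 37C/5% CO2; Mito-MPS dye 30 min, 37C; fluorescence monomer (490/535) and aggregate (540/590).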
# [3] = qHTS assay for small molecule disruptors of the mitochondrial membrane potential - 5 hr assay (AID 651755; calls by dose curve; also: nearly all actives have a fitted effect of over 40% in size; also: potency is read from the fitted curve at half-maximal effect)
# Procedure, shortened: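 HepG2, 2,000 cells/well, overnight attach; cpd or DMSO 5 hr, 37C/5% CO2; Mito-MPS 30 min 37C; fluor 490/535 + 540/590 nm.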
# [4] = target: Tumor necrosis factor (Homo sapiens) (UniProt P01375); assay: qHTS assay to identify small molecules that stimulate Tumor Necrosis Factor-alpha (TNF-alpha) secretion (AID 651757; active = well fitted curve in the direction sought with a large enough effect in the signal ratio; the % refers to the signal ratio; also: 0% is about no effect)
# Procedure, shortened: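 Read-out is HTRF, a TR-FRET sandwich of cryptate- and XL665-labeled anti-TNF-alpha antibodies detecting cytokine secreted by THP-1 cells. Cells had been incubated with test compounds at 37 C for 17 hrs beforehand.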
# [5] = qHTS assay for environmental chemicals that activate the Aryl hydrocarbon Receptor (AhR) signaling pathway (AID 651777); conditions: 1A2-DRE human hepatoma cells, luciferase, 24 h; activation: stronger effect = higher value; also: nearly all actives have a fitted effect of over 15% in size; also: potency is read from the fitted curve at half-maximal effect; as to activation: % of control where 0% means no effect
# Procedure, shortened: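 Quantitative HTS in stably transfected human liver-derived cells whose luciferase gene sits downstream of the CYP1A2 promoter and dioxin response element. After 24 hr exposure at 37 C, One-Glo luminescence was measured.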
# [6] = target: Peroxisome proliferator-activated receptor alpha (Homo sapiens) (UniProt Q07869); assay: qHTS assay for small molecule agonists of the peroxisome proliferator-activated receptor alpha (PPARalpha) signaling pathway (AID 651778); conditions: PathHunter PPARalpha complementation, chemiluminescence, 6 h; max response: stronger effect = higher value; also: % of control where 0% means no effect
# Procedure, shortened: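 Chemiluminescence from complemented enzyme reported PPARalpha activation in cells after 6 hr of compound treatment at 37 C. The detection reagent was incubated for 60 min at room temperature, and compounds were scored as agonists.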
# [7] = qHTS assay for small molecule agonists of the antioxidant response element (ARE) signaling pathway (AID 651741; active = well fitted activation curve with a large enough effect in the signal ratio; the % refers to the signal ratio; also: potency is read from the fitted curve at half-maximal effect; as to activation: % of control where 0% means no effect)
# Procedure, shortened: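 Quantitative HTS in HepG2 cells stably expressing an ARE-beta-lactamase reporter; 16 h compound exposure at 37 C, followed by 2 h room-temperature incubation with LiveBLAzer B/G FRET substrate and fluorescence measurement.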
# [8] = qHTS assay to identify small molecules that stimulate interleukin-8 (IL-8) secretion (AID 651758; active = well fitted activation curve with a large enough effect in the signal ratio; the % refers to the signal ratio; also: 0% is about no effect)
# Procedure, shortened: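 Secreted IL-8 measured by TR-FRET sandwich (cryptate and XL665 antibodies) from THP-1 cells exposed to compound overnight (16 hrs, 37 C).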
# Peroxisome proliferator-activated receptor alpha (Homo sapiens), sequence (Q07869 whole entry, looked up): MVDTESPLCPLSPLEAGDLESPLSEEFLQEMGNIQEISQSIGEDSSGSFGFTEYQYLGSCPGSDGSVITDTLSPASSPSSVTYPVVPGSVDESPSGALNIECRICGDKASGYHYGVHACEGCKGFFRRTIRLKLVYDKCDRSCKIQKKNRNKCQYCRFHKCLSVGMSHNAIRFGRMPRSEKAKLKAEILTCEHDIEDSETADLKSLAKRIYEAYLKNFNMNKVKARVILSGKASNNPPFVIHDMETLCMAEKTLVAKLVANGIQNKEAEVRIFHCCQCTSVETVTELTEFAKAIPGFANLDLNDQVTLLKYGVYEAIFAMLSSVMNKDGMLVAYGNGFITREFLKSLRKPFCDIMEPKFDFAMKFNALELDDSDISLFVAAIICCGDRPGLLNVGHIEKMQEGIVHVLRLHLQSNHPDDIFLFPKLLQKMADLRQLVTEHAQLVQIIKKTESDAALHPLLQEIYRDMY
# Tumor necrosis factor (Homo sapiens), sequence (P01375 whole entry, looked up): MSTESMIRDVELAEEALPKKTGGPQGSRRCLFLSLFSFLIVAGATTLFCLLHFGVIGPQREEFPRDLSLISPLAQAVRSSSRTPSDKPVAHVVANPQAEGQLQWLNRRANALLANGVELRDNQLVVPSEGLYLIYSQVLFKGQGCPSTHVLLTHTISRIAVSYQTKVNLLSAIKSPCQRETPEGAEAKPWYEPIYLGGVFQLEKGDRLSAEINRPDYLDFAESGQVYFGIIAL
SMILES,activation [1],Potency [2],Potency [3],outcome [4],activation [5],max response [6],Potency [7],Potency [8],Potency [5]
"Cc1c2oc3c(C)ccc(C(=O)N[C@@H]4C(=O)N[C@H](C(C)C)C(=O)N5CCC[C@H]5C(=O)N(C)CC(=O)N(C)[C@@H](C(C)C)C(=O)O[C@@H]4C)c3nc-2c(C(=O)N[C@@H]2C(=O)N[C@H](C(C)C)C(=O)N3CCC[C@H]3C(=O)N(C)CC(=O)N(C)[C@@H](C(C)C)C(=O)O[C@@H]2C)c(N)c1=O (I: T[dV]P[Sar][NMeV] / II: T[dV]P[Sar][NMeV]; ester I:1-I:C, II:1-II:C; linker I:N-II:N via Actinocin(9to1))",-13%,inactive,inactive,inactive,1.62% and 1.67%,-5.12% and -0.626%,–,–,–
Oc1c(I)cc(Cl)c2cccnc12,24.3%,–,–,inactive,–,1.34%,26.6 µM (active),inactive,44.7 µM (active)
CCCCCCc1ccc(O)cc1O,7.68% and 3.42%,37.6 µM (active),37.6 µM (active),inactive,1.13% and 0.133%,-0.464% and 3.82%,66.8 µM (active),–,–
CC(O)C(=O)O (stereo not given),-0.0251%,inactive,inactive,inactive,-0.164%,-0.871%,inactive,inactive,–
Oc1ccc(Cl)cc1Sc1cc(Cl)ccc1O,–,–,–,inactive,6.02%,18%,–,inactive,–
Nc1ccc(C(=O)O)cc1,-1.83%,–,–,inactive,-0.596%,2.41%,inactive,inactive,–
CC(C)(C)CC(C)(C)c1ccc(OCCOCC[N+](C)(C)Cc2ccccc2)cc1,20.5%,–,inactive,inactive,2.85% and 2.84%,-0.283% and 4.47%,–,–,–
CC(=O)Oc1ccc(C(c2ccc(OC(C)=O)cc2)c2ccccn2)cc1,13.1%,inactive,inactive,inactive,0.887%,-4.57%,–,–,–
O=C1OC(c2ccc(O)cc2)(c2ccc(O)cc2)c2ccccc21,9.17% and -8.34%,–,–,inactive,–,-2.04% and -2.85%,inactive,inactive,–
O=C(O)CCCCC(=O)O,-1.12%,–,–,inactive,0.177%,-5.15%,inactive,inactive,–
CC(=O)O[C@]1(C(C)=O)CC[C@H]2[C@@H]3C[C@H](C)C4=CC(=O)CC[C@]4(C)[C@H]3CC[C@@]21C,-2.08% and -7.09%,inactive,–,inactive,0.858% and 1.58%,0.549% and -0.24%,27.3 µM (active),–,–
CC/C(=C(/CC)c1ccc(O)cc1)c1ccc(O)cc1,37.6%,–,–,inactive,-2.75% and -1.46%,-0.699% and -4.24%,24.3 µM (active) and 29.8 µM (active),–,–
NC(=NCCCCCCN=C(N)/N=C(\N)Nc1ccc(Cl)cc1)/N=C(\N)Nc1ccc(Cl)cc1,–,–,–,inactive,2.77% and -7.14% and -8.81%,3.51% and 6.34% and -1.99%,–,–,–
Cc1cc(=O)n(-c2ccccc2)n1C,0.703%,–,–,–,-0.814%,0.347%,inactive,–,–
C[C@H]1C[C@H]2[C@@H]3CCC4=CC(=O)C=C[C@]4(C)[C@@]3(Cl)[C@@H](O)C[C@]2(C)[C@@]1(O)C(=O)CO,-5.8%,–,–,–,0.38%,3.36%,–,–,–
